# Source: PubChem BioAssay (National Center for Advancing Translational Sciences (NCATS))
# HP1b chromo inh = HTS for Inhibitors of HP1-beta Chromodomain Interactions with Methylated Histone Tails. AID 540317, 2011. 390,000 tested, 0.56% active. Potency, µM (doses to about 114 µM), usual class: inhibitors. AlphaScreen HP1-beta / biotin-H3K9me3 peptide binding. Chromobox protein homolog 1 (Homo sapiens), P83916; also: nearly all actives have a fitted effect of over 70% in size
#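 AlphaScreen: HP1-beta (50 nM) preformed 30 min with biotin-H3(1-18)K9me3 peptide (50 nM) in PBS pH 7.4, 0.01% Tween-20. Compound added for 30 min at RT, then streptavidin donor/nickel chelate acceptor beads (10 ug/mL) for 30 min.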
# ALOX12 inh = Primary qHTS assay for inhibitors of human arachidonate 12S-lipoxygenase (ALOX12): Round 2; 580,000 tested, 1.1% active; Potency, µM (titrated, usually from 108 µM), actives largely listed as inhibitors; Polyunsaturated fatty acid lipoxygenase ALOX12 (Homo sapiens), P18054; AID 1671190, 2021; purified 12hLO, xylenol orange hydroperoxide absorbance
#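 Purified human 12hLO (150 nM final) in 25 mM Hepes, 0.01% Triton X-100, pH 7.0 was preincubated 15 min at room temperature with compound. Then 40 uM arachidonic acid was added, 30 min. Hydroperoxide was read by Fe-XO absorbance ratio 573/405 nm.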
# Sfp inh = qHTS Assay for Inhibitors of Bacillus subtilis Sfp phosphopantetheinyl transferase (PPTase). 4'-phosphopantetheinyl transferase ffp (Bacillus subtilis), Q9F4F7. Biochemical Sfp PPTase activity, qHTS. Potency, µM, actives largely listed as inhibitors. 310,000 tested, 3.5% active. AID 1490, 2009;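 also: the enzyme is Sfp with the accession as filed and its product quenches rhodamine fluorescence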
#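 Step 1, compound plus 15 nM Sfp-PPTase, 15 min, room temperature. Step 2, add rhodamine-CoA (5 uM) and BHQ-2-YbbR (12.5 uM). Step 3, read 525/598 nm fluorescence at 0 and 30 min.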
# JMJD2A Tudor = qHTS Assay for Inhibitors of JMJD2A-Tudor Domain; 390,000 tested, 4.4% active; AlphaScreen JMJD2A-Tudor / H3K4me3 peptide binding; Lysine-specific demethylase 4A (Homo sapiens), O75164; Potency, µM (series often up to 114 µM), actives largely listed as inhibitors; AID 504339, 2011; also: nearly all actives have a fitted effect of over 50% in size
# BAZ2B block = qHTS Assay for Inhibitors of BAZ2B; Bromodomain adjacent to zinc finger domain protein 2B (Homo sapiens), Q9UIF8; AlphaScreen BAZ2B-H3K14Ac peptide displacement; Potency, µM (top dose mostly 114 µM), actives largely listed as inhibitors; 360,000 tested, 4.4% active; AID 504333, 2011; also: nearly all actives have a fitted effect of over 60% in size
# Target sequence (Q9UIF8 whole entry, looked up, the tested form may be a part): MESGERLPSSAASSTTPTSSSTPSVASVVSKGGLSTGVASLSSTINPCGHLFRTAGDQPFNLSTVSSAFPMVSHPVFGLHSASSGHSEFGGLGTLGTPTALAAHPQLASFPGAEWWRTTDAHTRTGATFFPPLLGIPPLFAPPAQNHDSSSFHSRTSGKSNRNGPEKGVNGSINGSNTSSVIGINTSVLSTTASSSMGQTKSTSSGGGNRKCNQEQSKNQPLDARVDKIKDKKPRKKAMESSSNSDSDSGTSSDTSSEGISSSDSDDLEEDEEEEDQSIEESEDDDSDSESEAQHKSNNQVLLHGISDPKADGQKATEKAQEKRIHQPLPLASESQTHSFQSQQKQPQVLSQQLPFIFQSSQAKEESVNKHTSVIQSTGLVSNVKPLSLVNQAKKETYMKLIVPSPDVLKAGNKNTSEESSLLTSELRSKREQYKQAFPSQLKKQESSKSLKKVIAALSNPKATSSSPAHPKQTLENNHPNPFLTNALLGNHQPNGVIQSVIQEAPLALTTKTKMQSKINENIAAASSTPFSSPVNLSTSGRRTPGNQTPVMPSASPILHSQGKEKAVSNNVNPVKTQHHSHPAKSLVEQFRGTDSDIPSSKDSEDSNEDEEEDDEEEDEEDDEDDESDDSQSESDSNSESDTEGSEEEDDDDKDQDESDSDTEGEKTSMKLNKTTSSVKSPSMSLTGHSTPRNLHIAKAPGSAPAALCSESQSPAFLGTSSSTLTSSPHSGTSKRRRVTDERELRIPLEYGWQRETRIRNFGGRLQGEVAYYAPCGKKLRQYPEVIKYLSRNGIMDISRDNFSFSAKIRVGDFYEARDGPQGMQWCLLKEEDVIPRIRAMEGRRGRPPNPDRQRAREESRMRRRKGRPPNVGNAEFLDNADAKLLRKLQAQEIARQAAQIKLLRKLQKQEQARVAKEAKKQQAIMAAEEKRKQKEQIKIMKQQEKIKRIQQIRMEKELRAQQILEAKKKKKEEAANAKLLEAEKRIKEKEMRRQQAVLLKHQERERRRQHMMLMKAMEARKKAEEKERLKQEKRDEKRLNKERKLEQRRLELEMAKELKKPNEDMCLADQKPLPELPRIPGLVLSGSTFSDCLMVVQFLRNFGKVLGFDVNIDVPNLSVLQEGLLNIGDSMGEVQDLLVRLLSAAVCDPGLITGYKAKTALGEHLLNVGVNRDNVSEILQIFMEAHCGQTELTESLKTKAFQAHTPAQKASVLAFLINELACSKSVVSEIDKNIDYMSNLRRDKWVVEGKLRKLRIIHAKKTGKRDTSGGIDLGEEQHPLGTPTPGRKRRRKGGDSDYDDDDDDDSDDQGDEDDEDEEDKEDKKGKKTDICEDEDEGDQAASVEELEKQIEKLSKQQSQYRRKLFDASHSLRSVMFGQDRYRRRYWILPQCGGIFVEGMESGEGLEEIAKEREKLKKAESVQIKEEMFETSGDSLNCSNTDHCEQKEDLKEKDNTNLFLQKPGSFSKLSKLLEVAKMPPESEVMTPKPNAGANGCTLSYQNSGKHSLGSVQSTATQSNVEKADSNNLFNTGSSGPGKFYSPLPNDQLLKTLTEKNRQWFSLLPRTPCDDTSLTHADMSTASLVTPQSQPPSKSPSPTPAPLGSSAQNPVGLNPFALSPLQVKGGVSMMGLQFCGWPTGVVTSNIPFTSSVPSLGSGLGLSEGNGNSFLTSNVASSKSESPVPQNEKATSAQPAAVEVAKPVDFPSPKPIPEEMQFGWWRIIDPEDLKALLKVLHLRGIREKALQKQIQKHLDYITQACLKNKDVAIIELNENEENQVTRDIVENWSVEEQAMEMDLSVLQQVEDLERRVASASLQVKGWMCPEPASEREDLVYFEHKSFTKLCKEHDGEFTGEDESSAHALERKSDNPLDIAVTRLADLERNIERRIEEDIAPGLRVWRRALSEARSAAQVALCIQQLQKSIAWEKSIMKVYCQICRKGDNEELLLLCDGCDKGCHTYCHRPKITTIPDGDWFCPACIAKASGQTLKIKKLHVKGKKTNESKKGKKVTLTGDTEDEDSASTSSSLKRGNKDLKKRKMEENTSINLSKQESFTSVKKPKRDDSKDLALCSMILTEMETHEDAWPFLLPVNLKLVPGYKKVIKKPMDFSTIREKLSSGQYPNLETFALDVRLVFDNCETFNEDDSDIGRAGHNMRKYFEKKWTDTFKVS
#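 BAZ2B (50 nM) with biotin-H3(5-23)K14Ac peptide (50 nM) in PBS pH 7.4, 0.01% Tween-20, preformed 30 min, then compound 30 min at room temperature; top concentration 110uM. AlphaScreen streptavidin donor/nickel chelate acceptor beads (10 ug/mL final), 20 min dark, signal read.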
# G9a inh = qHTS Assay for Inhibitors of Histone Lysine Methyltransferase G9a; AID 504332, 2011; Histone-lysine N-methyltransferase EHMT2 (Homo sapiens), Q96KQ7; Potency, µM (highest dose often 102 µM), actives largely listed as inhibitors; G9a H3K9 monomethylation, AlphaScreen, 2 h; 350,000 tested, 8.8% active; also: nearly all actives have a fitted effect of over 75% in size
#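 Compounds were preincubated with 20 nM G9a for 15 min, after which biotinylated H3K9 peptide (500 nM) and SAM (20 uM) started a 2 h room-temperature reaction. Monomethylated product was quantified by antibody-based AlphaScreen chemiluminescence.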
# A number is an active result; n = inactive; u = inconclusive; x = not tested or not shown; [ ] = remark or other dose. Sampled rows, rich in hits. Any-hit rate of the full collection: about 8.7%. Calls follow the shape of the dose curve; as a rule, active = well fitted curve in the direction sought with a large enough effect; inconclusive = small, poorly fitted or top-dose-only effect, or another doubt; inactive = no such curve, though single readings can be large; an effect the other way counts as inactive or inconclusive.
SMILES,HP1b chromo inh,ALOX12 inh,Sfp inh,JMJD2A Tudor,BAZ2B block,G9a inh
Cc1ccc2cc(C3CC(c4ccco4)=NN3C(=O)CCC(=O)O)c(Cl)nc2c1 (stereo not drawn),u,n,n,22µM,n,u
O=C1NCCCCCN(C(=O)NCc2ccccc2)[C@H]2CCCC[C@@H]12,x,n,x,x,x,x
CC(=O)N(C)c1ccc(N=Nc2c(C)[nH]n(-c3ccccc3)c2=O)cc1,u,u,n,u,u,35µM
O=C(CN1CCN(c2nccs2)CC1)NCc1ccc(F)cc1,x,n,x,x,x,x
Cc1ccc(S(=O)(=O)Nc2ccccc2O)cc1,x,n,x,x,x,x
Cc1ccccc1NC(=O)c1sc2c(c1C)C(c1cccs1)CC(=O)N2 (stereo not drawn),x,25.1µM,x,x,x,x
CCCSC1=N/C(=C\c2ccc([N+](=O)[O-])o2)C(=O)S1,35.5µM,39.8µM,39.8µM,11.2µM,12.6µM,u
Cc1cc2c(cc(C(=O)N3CCC(C(=O)N4CCCC4)CC3)n2Cc2c(F)cccc2Cl)o1,n,n,50µM,56µM,u,50µM
CCOC(=O)c1sc(NC(=O)c2ccc(S(=O)(=O)N3CCOCC3)cc2)nc1-c1ccccc1,n,n,n,n,n,45µM
Cc1cccc(-n2c(C)c(-c3ccccc3)[nH]c2=S)c1,u,u,3.55µM,35.5µM,u,x
NC(=O)NC(=O)C(Nc1ccc(N2CCCCC2)cc1)c1ccccc1 (stereo not drawn),u,n,n,u,u,16µM
C=CCN1C(c2ccccc2)=CS/C1=C(/C#N)c1nnc(N2CCOCC2)n1-c1ccccc1,n,n,n,u,n,u
N#C/C(=C\c1cccc(O)c1)C(=O)N1CCCCC1,n,n,n,n,n,x
CCn1c(CNC(=O)Cc2ccc(OC)cc2)nnc1SCCOc1ccccc1,n,n,n,n,n,n
CC(=O)NC(c1ccc(Cl)cc1)c1ccc2cccnc2c1O (stereo not drawn),n,n,x,u,x,x
CCOc1ccc(C2c3c(oc4ccccc4c3=O)C(=O)N2CCCN2CCOCC2)cc1 (stereo not drawn),n,n,n,n,n,u
Brc1cccc(C2Nc3cccc4cccc(c34)N2)c1,n,n,n,n,u,35µM
Cc1ccc(C(=O)NC(=S)N2CCN(c3ccc([N+](=O)[O-])cc3)CC2)cc1,n,n,n,n,n,n
c1cncc(-c2nc(CC3CCCNC3)no2)c1 (stereo not drawn),x,n,x,x,x,x
c1ccc2c(c1)CCN(C1CCCCC1)C2,u,u,n,25µM,79µM,20µM
CC#C[C@]1(O)CC[C@H]2C3CCC4=CC(=O)CCC4=C3[C@@H](c3ccc(N(C)C)cc3)C[C@@]21C (stereo partly drawn),x,x,n,x,x,2.8µM
CC(C)Cn1cc(NC(=O)Nc2cccc(C(F)(F)F)c2)c2ccccc2c1=O,n,7.08µM,x,n,n,u
COc1ccc2[nH]c(CO)cc2c1,x,25µM,x,x,x,x
CN1CCOc2c(C(=O)NCc3cnn(C)c3)cc(-c3ccccc3)cc21,x,n,x,x,x,x
Cc1cc(C)c2c(N)c(C(=O)NN)sc2n1,n,n,n,n[11.4 µM],n,n
SMILES,HP1b chromo inh,ALOX12 inh,Sfp inh,JMJD2A Tudor,BAZ2B block,G9a inh
C=CCN(CC=C)CCCOc1ccc(C)cc1OC,u,u,n,0.32µM,25µM,25µM
COc1ccccc1-c1nnc2n1C(C(=O)N1CCOCC1)CC2 (stereo not drawn),x,n[6.33 µM],x,x,x,x
CC(C)(C)c1cc(Br)c(O)c(N=Nc2ccc(S(=O)(=O)N3CCOCC3)cc2)c1,u,n,n,5.62µM,7.94µM,14.1µM
COc1ccc(-c2nonc2NC(=O)Cc2cccc3ccccc23)cc1,x,n,x,x,x,x
Cc1ccc[n+](CC(=O)c2ccc(NC(=O)c3ccccc3)cc2)c1,n,n,n,n,n,n
COc1cc2c(cc1OC)[N+]([O-])=C(c1ccccc1)C2=O,x,n,x,x,x,x
CCN(C(=O)C(=O)c1c[nH]c2ccccc12)c1ccc(C)c(C)c1,x,n,x,x,x,x
CN1CCN(c2ccc(NC(=O)c3cccc(F)c3)nc2)CC1,x,n,x,x,x,x
Cc1cc(-c2nnc(SCC(=O)Nc3nccs3)o2)no1,n,n,n,39.8µM,20µM,n[12.7 µM]
CCOC(=O)c1cnc(Nc2nc3ccccc3o2)nc1CN1CCN(C)CC1,n,n,n,u,79µM,n[0.501 µM]
O=C1CC(NCc2cc(F)ccc2-n2cccn2)CN1Cc1cccc(F)c1 (stereo not drawn),x,n,x,x,x,x
Cc1ccccc1-n1c(N)cc(=O)[nH]c1=S,n,n,n,n,n,n
CCCCCC(=O)OC(CN1CCCCCC1)CN1CCCC1=O (stereo not drawn),n,u,n,n,n,x
Cc1nn(-c2cccc(Cl)c2)c2c1C(c1ccncc1)C(C#N)=C(N)O2 (stereo not drawn),u,u,n,79.4µM,39.8µM,u
CC(NS(=O)(=O)c1ccc2ccccc2c1)c1ccccn1 (stereo not drawn),n,n,x,50µM,x,x
CC(C)C(=O)N(Cc1ccc2c(c1)OCO2)Cc1ccccn1,n,n,n,56.2µM,u,39.8µM
COc1ccc(C(C)=O)c(OC(=O)c2cc(F)c(F)cc2Cl)c1,x,n,x,x,x,x
CCN(CC)c1ccc(/C=N/N(c2ccccc2)c2ccccc2)c(O)c1,u,n,n,8.9µM,10µM,u
O=C(NNc1ccccc1[N+](=O)[O-])Nc1cccc(Cl)c1,n,u,n,u,89.1µM,n
C=CCn1c(SCC)nc2c1c(=O)[nH]c(=O)n2C,x,n,x,x,x,x
O=C(/C=C/c1ccco1)c1ccccc1,x,16µM,x,x,x,x
COc1ccccc1NC(=S)N1CCn2cccc2C1c1cccnc1 (stereo not drawn),n,n,n,n,n,56.2µM
COc1ccc(/C(O)=C2/C(=O)C(=O)N(CCCN(C)C)C2c2ccccc2)cc1Cl (stereo not drawn),x,x,n,x,n,u
CC(=O)N1CCN(c2nc(-c3ccccc3)c3ccccc3n2)CC1,x,n,x,x,x,x
CCn1cc2nc(SCC(=O)N3CCCC3)n(Cc3ccccc3)c(=O)c2n1,x,n,x,x,x,x
O=C(Nc1ccccc1)C1CCN(S(=O)(=O)c2cccs2)CC1,n,n,x,n,n,n
O=C(Nc1ccc(Nc2ccccc2)cc1)c1ccc(Br)o1,u,n,n,39.8µM,22.4µM,35.5µM
Cc1cn(CC(=O)N2CCc3nc(-c4cn[nH]c4)[nH]c3C2)c(=O)[nH]c1=O,x,n,x,x,x,x
O=C(O)CCCC(=O)Nc1ccc(N2CCCC2)cc1,n,n,n,u,n,40µM
CCOc1ccc(N2C(=O)CC(N(CCc3ccc(S(N)(=O)=O)cc3)C(C)=O)C2=O)cc1 (stereo not drawn),n,n,n,n,n,u
